TGFb SMAD3 inh: blocks TGF-b signaling; 410,000 tested, 1.2% active; Potency, µM (series often up to 46.1 µM), inactives show top-dose activity, negative = inhibition, usual class: inhibitors; HepG2 CAGA-GFP TGF-b/SMAD3 reporter, GFP fluorescence, 18 h; TGF-beta stimulated, 500 pg/mL final; AID 588855; also: potency is read from the fitted curve at half-maximal effect; % is scaled to controls: 0 for no effect and ±100 for the full control effect; nearly all actives have a fitted effect of over 65% in size
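Per well, imaged GFP fluorescence of HEPG2 CAGA-GFP cells gives the signal; cells get compound, then TGF-beta (500 pg/mL final), 18 h at 37 degrees C; %Activity versus -TGF-beta and +DMSO controls.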
HepG2 tox: HepG2 cytotoxicity, counter-screen for TGF-b inhibitors; HepG2 CAGA-GFP viability, ATP luminescence, 18 h; Potency, µM (doses to about 46.1 µM), without a hit: at the highest dose activity change, negative = cytotoxicity, hits mostly cytotoxic; 410,000 tested, 0.76% active; also: potency is read from the fitted curve at half-maximal effect
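HepG2 CAGA-GFP cells (1000/well, DMEM with 1% FBS) received compound, then TGF-beta at 500 pg/mL final, and were incubated 18 hours at 37 degrees C. Viability was read by CellTiter-Glo luminescence. Media-only wells were set as complete cell-killing and DMSO as no toxicity.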
Giardia kill: kills Giardia lamblia; Giardia lamblia trophozoite viability; activity change, % at 7.66 µM, hits read low; 340,000 tested, 0.15% active; AID 540267; in the data active = activity change below about -80%; inconclusive = between about -30% and that limit;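 also: parasites exposed to compound for two days anaerobically before the ATP read; % is scaled to controls: 0 for no effect and ±100 for the full control effect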
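Giardia trophozoites, 100 cells per well, were exposed to compounds for 48 hrs at 37 deg C under anaerobic conditions; viability was then read as ATP content by bioluminescence after 15-30 min at room temperature.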
HT1080 IDH1KD tx: toxicity to HT-1080 IDH1 knockdown cells (counter line) | Potency, µM (highest dose often 46.1 µM), without a hit: top-dose activity, negative = toxicity, most hits filed as cytotoxic | 360,000 tested, 2% active | AID 686971 | HT-1080 IDH1 knockdown viability, ATP luminescence, 48 h;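 also: potency is read from the fitted curve at half-maximal effect; 0% = DMSO wells and -100% = cell-free medium wells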
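Using the IDH1-knockdown HT-1080 line run in the same batch and compound series as the NT line, viability after 48 h at 37 °C was determined by CellTiter-Glo luminescence and expressed as % activity.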
IL1B secr inh: inhibitors of inflammasome signaling (IL-1 beta secretion); THP-1 LPS/ATP IL-1B secretion, AlphaLISA, 16 h; stronger effect = lower value; activity change, % at 57.5 µM; 360,000 tested, 4.7% active; AID 743279; in the data active = activity change below about -50%; inconclusive = mostly about -30% to -49%; also: % is scaled to controls: 0 for no effect and ±100 for the full control effect
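Secreted IL-1B measured by AlphaLISA bead assay after 16 h compound exposure of THP-1 cells; compounds (final up to 57.5 uM) added 1 h before LPS (250 ng/mL) and ATP (1.25 mM) stimulation; lower signal means less secretion.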
HT1080NT lethal: kills 2HG-producing HT-1080-NT fibrosarcoma cells | AID 686970 | HT-1080-NT fibrosarcoma viability, CellTiter-Glo ATP luminescence, 48 h | 360,000 tested, 1.6% active | Potency, µM (highest dose often 46.1 µM), without a hit: at the top dose activity, negative = less viability, usual class: cytotoxic;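 also: NT is the 2HG producing partner of a matched IDH1 knockdown line; potency is read from the fitted curve at half-maximal effect; 0% = DMSO-treated cells and -100% = media-only wells without cells; nearly all actives have a fitted effect of over 55% in size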
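Toxicity toward the 2HG-producing NT line was scored as %Activity, normalised to DMSO and no-cell wells, from CellTiter-Glo luminescence after 48 hours' treatment.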
* marks the source's active call; other numbers are inactive results; ? = inconclusive; · = no result given. The list is not random: actives were taken first. Their share in the collection is about 6.5%. Unless noted, calls follow the shape of the dose curve; as a rule, active = well fitted curve in the direction sought with a large enough effect; inconclusive = small, poorly fitted or top-dose-only effect, or another doubt; inactive = no such curve, though single readings can be large; an effect the other way counts as inactive or inconclusive.

SMILES	TGFb SMAD3 inh	HepG2 tox	Giardia kill	HT1080 IDH1KD tx	IL1B secr inh	HT1080NT lethal
CCNC(=O)CC1C(=O)N(c2ccc(F)cc2)C(=S)N1CCc1ccncc1 (stereo not given)	-4%	2%	-5	5%	2	6%
CN(CC(=O)NC(=O)NC1CCCCC1)CC(=O)Nc1ccc(OC(F)(F)F)cc1	?	-43%	5	-10%	-70*	-1%
COC(=O)CNC(=O)c1sc2ncn(CC(=O)Nc3ccc(C)c(Cl)c3)c(=O)c2c1C	-6%	-4%	15	-6%	-81*	-11%
C=CCN=C(NC#N)SCc1ccccc1	-14%	-4%	19	-1%	-14	-3%
COc1cccc(CCN2CCC(CNS(=O)(=O)c3cc(-c4cc(C)no4)ccc3C)CC2)c1	16µM*	-110%	-11	?	-62*	?
CCCCC/C=C/C1=CC(=O)C[C@H](c2ccc3c(c2)OCO3)C1	?	-22%	10	-3%	7	0%
Cc1ccc(/C=C/C(O)=C2/C(=O)N(C)C3(C)CC2c2ccccc2O3)cc1 (stereo not given)	-7%	-43%	-2	?	-87*	?
CCOc1ccc(N=c2scc(-c3ccc(OC)cc3)n2CCO)cc1	0%	-32%	12	-16%	?	-23%
Cc1cccc(Cn2nc(C(C)(C)C)cc2C(=O)Nc2ccc(F)cc2)c1	?	13µM*	-9	?	-53*	?
Cc1ccc2nc(Cl)c(/C=N/Nc3nc(C)cc(C)n3)c(=O)n2c1	1%	1%	-21	5%	-97*	13%
Cc1cc(-c2ccccc2)nc(N/N=C/c2ccc(O)cc2O)n1	?	-26%	-6	2.1µM*	-89*	?
O=c1c(Cl)c(NCCCO)cnn1-c1nc2ccccc2[nH]1	0%	-55%	-8	13µM*	-117*	13µM*
CN1CCN(c2ccccc2NC(=O)c2ccc(Br)o2)CC1	0%	7%	-10	9%	-52*	4%
O=C(NNC(=S)Nc1ccccc1)NNC(=S)Nc1ccccc1	-25%	-4%	-11	0%	20	6%
COc1cc(CNCCc2ccccc2F)ccc1OCc1ccc(Cl)nc1	18%	-52%	2	?	-30	?
COc1cc2sc3cc(NCc4ccc5c(c4)OCO5)ccc3c(=O)c2cc1OC	-28%	-1%	-9	4%	-22	-4%
Cc1cc2[nH]c3ccccc3c2c(C)n1	?	-8%	-4	?	-94*	-30%
CCOc1ccc(CNC(=O)C2CCN(C(=O)N3CC(C)Oc4ccccc43)CC2)cc1 (stereo not given)	-14%	-35%	-3	0%	-16	16%
COc1ccc(C(=O)Nc2ccc(S(=O)(=O)NC(C)=O)cc2)cc1[N+](=O)[O-]	1%	1%	-1	2%	-13	0%
Cc1ccc(C(=O)OCC(=O)Nc2cccc(S(=O)(=O)NC3=NCCCCC3)c2)c(C)c1	?	-4%	-28	0%	0	-14%
NC(=O)C12CCCC(Br)(CCC1)C2	5%	2%	-6	14%	-63*	0%
CCOC(=O)C(CC)Sc1ccc2nnc(CCNS(=O)(=O)c3ccccc3)n2n1 (stereo not given)	-4%	-11%	-3	7%	13	-2%
COc1ccc(C(=O)NC(=S)NNC(=O)c2cnccn2)cc1	3%	-29%	7	2.9µM*	23	?
CCOc1ccc(/C=C2\SC(=S)N(CCC(=O)O)C2=O)cc1	-2%	-4%	0	10%	-24	12%
CC(C)CC1Nc2ncnc(N3CCN(c4ccccc4)CC3)c2N(Cc2ccccc2)C1=O (stereo not given)	?	-19%	-11	-4%	-20	-27%
COC(=O)COc1cc(OCC(=O)OC)c2c(C)c(Cl)c(=O)oc2c1	-3%	-3%	-15	11%	-83*	2%
CCOc1ccc(-c2cc(CCCC(=O)Nc3cccc(OC)c3)no2)cc1	-15%	-27%	3	18µM*	35	?
CCNC(=O)c1cc2c(c(-c3cccc(-c4ccccc4F)c3)n1)[C@@H](CCO)N(C(=O)CC1CC1)C2	·	·	·	?	15	?
CCCCOc1ccc(CSC(=N)N)cc1Cl	?	-176%	-4	15µM*	-101*	18µM*
Cc1ccc2c(c1)c(N=O)c(O)n2Cc1ccc(Cl)cc1	-19%	-53%	18	2%	-73*	-13%
